# Source: PubChem BioAssay (Tox21)
# Values joined by “and” are separate entries in the source; they are usually repeats but may differ in a detail not shown here. Equal entries are not always repeated. Inconclusive results are not listed. A number with no mark means an inactive call. Active and inactive are the calls of the source. Calls come from the whole dose curve.
# Assay: qHTS assay to identify small molecule antagonists of the sonic hedgehog signaling (Shh) pathway (AID 1259369); note: nearly all actives have a fitted effect of over 45% in size
# Conditions: NIH/3T3 Gli1-Luc reporter, Shh antagonist, luminescence 24 h; series mostly up to 92.4 µM; activity change, negative = inhibition: at the top concentration
# Excerpt: U.S. Tox21 Program National Center for Advancing Translational Sciences [NCATS] NIH Chemical Genomics Center [NCGC] U.S. Environmental Protection Agency [EPA] National Institutes of Environmental Health Sciences [NIEHS] National Toxicology Program [NTP] U.S. Food and Drug Administration [FDA] Tox21 Assay Overview: The sonic hedgehog (Shh) pathway is essential for normal embryonic development. Dysregulation of the Shh pathway can cause severe developmental defects in organs. Therefore chemicals that interfere with the pathway are potential developmental toxicants. A cell line designated 3T3Gli1-Luc (DMB/OARSA/CFSAN/FDA, Laurel, MD), a NIH/3T3 derived clone containing stably integrated Gli1-Luc reporter is used to detect chemical interference of the Shh pathway, by changes in the expression of the firefly Luc gene under the control of the Gli1 transcriptional response element. This cell line was used to screen Tox21 libraries for identifying and prioritizing the potential developmental toxicants that interfere Shh pathway. Conditioned medium-stimulated mode was used to screen for chemicals inhibiting Shh signaling.
# Tox21 Assay Protocol Summary: 3T3 Gli1-Luc cells were dispensed at 2,000 per well in 5uL of culture medium into white solid bottom 1536-well plates (Greiner Bio-One, Monroe, NC) using a Multidrop Combi (Thermo Scientific, Waltham, MA) dispenser. The assay plates were incubated at 37 C and 5% CO2 for 4hr, and then 23nL of compounds dissolved in DMSO and positive control were transferred using a Pintool station (Wako, San Diego, CA). The compound transfer was followed by the addition of 1ul conditioned medium or assay buffer using two separate tips of Flying Reagent Dispenser (FRD, Aurora Discovery, San Diego, CA). The assay plates were incubated at 37C and 5% CO2 for 24hr. For luciferase read, 4uL of Amplite Luciferase reporter gene assay reagent (AAT Bioquest, Inc. Sunnyvale, CA) was added to each well of the assay plates using FRD and incubated at room temperature for 30min. The luminescence signal was measured using a ViewLux plate reader (Perkin Elmer, Shelton, CT).
# % is set by controls: 0 for no effect and ±100 for the full control effect; potency is the fitted concentration of half-maximal effect.
SMILES,"activity change, negative = inhibition",Potency
CCC(C)C(=O)OC (stereo not given),14.3%,–
CNC(=S)NN,–,3.44 µM (active)
CC(C(O)c1ccccc1)N(C)CCOC(c1ccccc1)c1ccccc1 (stereo not given),–,21.1 µM (active)
C(=C/c1ccccc1)/c1ccccc1,0%,–
Cn1cccc1,0.0057%,–
CS(C)(=O)=O,2.11%,–
CCCCCCC(C)Nc1ccc(Nc2ccccc2)cc1 (stereo not given),–,27.3 µM (active)
CCN(CC)c1cccc(C)c1,20.4%,–
CNC(=O)c1cc(Oc2ccc(NC(=O)Nc3ccc(Cl)c(C(F)(F)F)c3)cc2)ccn1,–,26.6 µM (active)
CCCC(=O)OCC(COC(=O)CCC)OC(=O)CCC,13%,–
CCCCCCCCCCc1ccccc1,10.8%,–
CCCCCCCOC(=O)c1ccc(O)cc1,–,43.3 µM (active)
CCc1cccc(CC)c1NC(=O)C(=O)O,18.8%,–
NC1(c2ccc(-c3nc4ccn5c(=O)[nH]nc5c4cc3-c3ccccc3)cc2)CCC1,–,0.0944 µM (active)
CN(C)CCCN1c2ccccc2Sc2ccc(C(F)(F)F)cc21,–,29.8 µM (active)
CC(C)=CC1CC(C)CCO1 (stereo not given),18.4%,–
O=Nc1ccc(NO)cc1,–,14.2 µM (active)
CCCCCCCC/C=C/CCCOC(C)=O,–,48.6 µM (active)
CCCC(C)CCC(C)=O (stereo not given),29.8%,–
CC1=C(/C=C/C(C)=C/C=C/C(C)=C/C(=O)Nc2ccc(O)cc2)C(C)(C)CCC1,–,14 µM (active) and 11.9 µM (active)

SMILES,"activity change, negative = inhibition",Potency
Clc1cccnc1,5.7%,–
CCO[Si](CCCSSSSCCC[Si](OCC)(OCC)OCC)(OCC)OCC,-33%,–
CC(=O)OC1CCCCC1,-12.1%,–
CCOCN(C(=O)CS(=O)(=O)O)c1c(C)cccc1CC,1.08%,–
CO[Si](CCC1CCC2OC2C1)(OC)OC (stereo not given),5.44%,–
Cc1cncc(C)c1,27.3%,–
CCCCCCCCCCCC(=O)N(CC)CC,4.81%,–
CCCCCCCCCCCCCCNCCO,17.5% [at 42.5 µM],–
CC(=O)Nc1ccc(O)cc1,–,inactive
COc1cc(C(=O)NS(=O)(=O)c2ccccc2C)ccc1Cc1cn(C)c2ccc(NC(=O)OC3CCCC3)cc12,48.2% [at 42.5 µM],–
OCCCS,-0.345%,–
CC(=O)O[C@@H]1C[C@@H]2CC[C@@]1(C)C2(C)C,4.76%,–
C[C@@]12C(=O)OC(=O)[C@]1(C)C1CCC2O1,–,1.68 µM (active)
CC(C)C(=O)OCc1ccccc1,-29.4%,–
Cc1cc(C)c(C=O)c(C)c1,-6.1%,–
C=C(c1ccc(C(=O)O)cc1)c1cc2c(cc1C)C(C)(C)CCC2(C)C,-38.9% [at 42.5 µM],–
C=C1C(C)(C)[C@@]2(Cl)C(Cl)[C@]1(Cl)C(Cl)(Cl)C2(Cl)Cl (stereo not given in full),–,21.3 µM (active)
CC(C)=CCCC(C)O (stereo not given),5.3%,–
CN1CCN(C2Cc3ccccc3Sc3ccc(Cl)cc32)CC1 (stereo not given),–,6.68 µM (active)
CCC1(c2cnc[nH]2)Cc2ccccc2C1,-17.7% [at 42.5 µM],–
